Bioassay records: PubChem, National Center for Advancing Translational Sciences (NCATS)
Giardia killer: Small Molecules that selectively kill Giardia lamblia: qHTS; Giardia lamblia trophozoite viability; activity change, % at 7.66 µM, hits read low; actives 0.15% (n = 340,000); in the data active = activity change below about -80%; inconclusive = between about -30% and that limit;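 note: parasites exposed to compound for two days anaerobically before the ATP read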
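Luminescent ATP signal served as the viability read-out, measured 15-30 min after adding ATP detection reagent to trophozoites that had been incubated with compounds for 48 hrs at 37 deg C anaerobically at 100 cells/well.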
ELG1 repair inh: qHTS screen for small molecules that inhibit ELG1-dependent DNA repair in human embryonic kidney (HEK293T) cells expressing luciferase-tagged ELG1 | HEK293T ELG1-luciferase reporter, luminescence, 16 h; DNA damage induced by 5-fluorouridine | Potency, µM (series often up to 46.1 µM), hits mostly inhibitors | actives 2.3% (n = 330,000) | AID 504467, 2011; note: nearly all actives have a fitted effect of over 55% in size
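Cells (2,000 per well) received 5-fluorouridine plus test compound or DMSO and were incubated 16 hr at 37 °C, 5% CO2. Luciferase activity was read by luminescence 30 min after ONE-Glo addition; signal suppression marked inhibition of damage-induced ELG1 function.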
TRPV1 ag: HTS Assay for Compounds that Act as Agonists of the Vanilloid Receptor 1 | Transient receptor potential cation channel subfamily V member 1 (Homo sapiens), Q8NER1 | TRPV1-expressing cells, Fluo-8 calcium influx, agonist mode | activation, % at 8.33 µM | actives 0.19% (n = 320,000) | AID 540275, 2011; in the data active = activation above about 80%; inconclusive = between about 30% and that limit
Target sequence (Q8NER1 whole entry, looked up): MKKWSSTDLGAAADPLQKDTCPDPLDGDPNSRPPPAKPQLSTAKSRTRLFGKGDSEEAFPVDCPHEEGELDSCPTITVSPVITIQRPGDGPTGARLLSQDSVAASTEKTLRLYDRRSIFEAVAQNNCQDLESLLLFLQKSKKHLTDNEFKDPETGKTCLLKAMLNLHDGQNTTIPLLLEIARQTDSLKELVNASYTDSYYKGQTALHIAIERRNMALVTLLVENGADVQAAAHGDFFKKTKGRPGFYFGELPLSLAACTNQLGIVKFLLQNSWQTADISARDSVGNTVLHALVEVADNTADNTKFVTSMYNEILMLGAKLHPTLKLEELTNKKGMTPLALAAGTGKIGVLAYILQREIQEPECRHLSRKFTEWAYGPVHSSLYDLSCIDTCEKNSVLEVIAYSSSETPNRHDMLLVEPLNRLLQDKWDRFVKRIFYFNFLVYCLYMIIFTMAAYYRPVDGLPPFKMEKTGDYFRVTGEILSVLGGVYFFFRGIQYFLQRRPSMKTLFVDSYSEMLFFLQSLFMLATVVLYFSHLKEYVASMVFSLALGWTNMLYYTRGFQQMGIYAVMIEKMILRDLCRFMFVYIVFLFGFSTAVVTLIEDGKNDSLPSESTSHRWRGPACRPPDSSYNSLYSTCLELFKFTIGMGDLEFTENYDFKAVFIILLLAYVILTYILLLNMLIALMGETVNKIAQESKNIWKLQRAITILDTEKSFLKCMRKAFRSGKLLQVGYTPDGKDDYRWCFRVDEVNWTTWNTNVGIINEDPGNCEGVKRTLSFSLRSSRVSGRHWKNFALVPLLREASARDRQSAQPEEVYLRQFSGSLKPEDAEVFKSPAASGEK
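Cells expressing TRPV1 were dye-loaded with Fluo-8 and read kinetically: 10 s baseline, 3 min after compound (agonist portion), then 2 min after EC20 capsaicin (allosteric enhancer portion). Calcium-bound dye fluorescence at 480/520 nm.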
FUS suppressor: qHTS for Suppressors of FUS Proteinopathy: Primary screen using FUS-linked yeast assay. S. cerevisiae FUS-expressing, growth rescue, OD600, 24 h. AID 1347120, 2019. actives 0.24% (n = 390,000). Potency, µM (highest dose often 76.6 µM), actives largely listed as activators; note: nearly all actives have a fitted effect of over 55% in size
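Cultures pregrown in 2.5% raffinose medium are shifted to minimal medium containing 2% galactose to express toxic FUS. Compounds are tested at several concentrations. After 24hr at 30C, growth is quantified at 600 nm absorbance.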
TRPV1 PAM: HTS Assay for Compounds that Act as Potentiators of the Vanilloid Receptor 1 | Transient receptor potential cation channel subfamily V member 1 (Homo sapiens), Q8NER1 | TRPV1-expressing cells, Fluo-8 calcium influx, capsaicin EC20 potentiation | potentiation, % at 8.33 µM | actives 0.02% (n = 320,000) | AID 540277, 2011; in the data active = potentiation above about 80%; inconclusive = between about 30% and that limit
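Fluo-8 calcium influx in TRPV1-expressing cells, kinetic read (ex 480/em 520 nm). Compound added and read 3 min for agonist activity, followed by capsaicin at EC20 final and 2 min further read for enhancement.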
Numbers stand for hits; n = inactive; u = inconclusive; x = no result given. Hits are enriched below; roughly 2.3% of the tested compounds scored in any of these assays. Unless noted, calls come from the whole dose curve; as a rule, active = well fitted curve in the direction sought with a large enough effect; inconclusive = small, poorly fitted or top-dose-only effect, or another doubt; inactive = no such curve, though single readings can be large; an effect the other way counts as inactive or inconclusive.

SMILES	Giardia killer	ELG1 repair inh	TRPV1 ag	FUS suppressor	TRPV1 PAM
COc1ccc(S(=O)(=O)Nc2cccc3c2O[C@H](CN(C)S(=O)(=O)c2ccc(F)cc2)[C@H](C)CN([C@H](C)CO)C3=O)cc1	n	n	x	u	x
CN(c1ccccc1)S(=O)(=O)c1cccc(NC(=O)C2=NN(c3ccccc3)C(=O)CC2)c1	n	7.3µM	x	n	x
CCc1nn(-c2ccccc2)c2c1-c1cc(OC)c(OC)cc1C1(N2)C(=O)Nc2ccccc21 (configuration not stated)	n	20.6µM	n	x	n
C=CCn1cc(C(=O)NCCOC)c(=O)c2cc(S(=O)(=O)N(CC)CC)ccc21	n	u	n	n	n
CCS(=O)(=O)n1nc(-c2ccc(C)cc2)nc1N	n	n	n	n	n
c1ccc(C(c2nnnn2Cc2ccco2)N2CCN(c3nc4ccccc4s3)CC2)cc1 (configuration not stated)	n	21µM	n	n	n
COc1ccc(N2CCN(S(=O)(=O)c3c(C)[nH]c(=O)[nH]c3=O)CC2)cc1	x	x	x	n	x
COc1cccc(/C=N/Nc2nc(Nc3ccccc3)nc(-n3nc(C)cc3C)n2)c1O	n	2.59µM	n	n	n
Cc1nc2c(-c3ccc(Cl)cc3)c(C)[nH]n2c(=O)c1Cc1ccccc1	n	4.1µM	n	n	n
COc1ccc(Cl)cc1C(=O)OCC(=O)Nc1sccc1C(N)=O	n	23µM	x	n	x
C[C@@H]1CN([C@@H](C)CO)C(=O)Cc2cc(NC(=O)Nc3ccc(C(F)(F)F)cc3)ccc2O[C@@H]1CN(C)S(=O)(=O)c1ccc(Cl)cc1	n	21µM	x	18µM	x
Fc1ccc(/C=N/NC(=S)Nc2ccc(Cl)cc2Cl)cc1	n	n	n	n	n
C[C@H]1[C@@H](OC(=O)Nc2cccc(C(F)(F)F)c2)CC[C@@]23CCCN2C(=O)CCC[C@@H]13	x	x	x	n	x
Cc1nc2ccccc2cc1OCc1ccccc1	n	n	u	n	n
COc1ccc(CCC(=O)NCc2ccc3c(c2)CCN3C(=O)c2ccc(Cl)cc2)cc1	x	x	x	n	x
COc1cccc(/C=N/Nc2nccnc2Cl)c1O	n	u	n	n	n
O=C(CN1CCOCC1)NN=Cc1ccc([N+](=O)[O-])o1	x	x	x	n	x
COc1cccc(OC)c1C1=CC(=O)C[C@H](c2ccc3c(c2)OCO3)C1	n	9.2µM	n	n	n
CCCCOC(=O)c1ccc(NC(=O)Cn2nnc3sc4c(c3c2=O)CCCC4)cc1	x	x	x	n	x
Cc1c(C(=O)NCc2ccc3c(c2)OCO3)oc2ccc(S(=O)(=O)N3CCCC3)cc12	n	7.3µM	n	n	n
CCn1c(=O)n(CC)c2cc(S(N)(=O)=O)c(C)cc21	n	n	n	n	n
CN(C(=O)C(C)(C)C)C1c2c(ccc3ccccc23)OCC1CO (configuration not stated)	n	n	n	n	n
CC(C)(C)C(=O)N1CCN(c2ccc(NC(=O)c3ccc4c(c3)OCCO4)cc2)CC1	n	16µM	n	n	n
CC(C)CCN1C(=O)CSCC1(C)C(=O)Nc1ccc2c(c1)OCCO2 (configuration not stated)	x	x	x	n	x
Cc1ccc(C(=O)Nc2nnc(C)s2)cc1	n	u	n	n	n
SMILES	Giardia killer	ELG1 repair inh	TRPV1 ag	FUS suppressor	TRPV1 PAM
N#Cc1nc(NCC(F)F)nc(Nc2cc(F)cc(F)c2)n1	n	u	n	n	n
CC(CCc1ccccc1)NC(=O)Cn1c(=O)nc(-c2ccccc2)c2ccccc21 (configuration not stated)	x	x	x	n	x
O=[N+]([O-])c1cccc(-c2ccc(C(=S)N3CCOCC3)o2)c1	n	u	n	n	n
COCCn1c(SCc2nc3scc(-c4ccc(Cl)cc4)c3c(=O)[nH]2)nnc1-c1cccc(C)c1	n	23µM	n	x	n
Cc1nc(N2CCCC2)c2c(C(=O)Nc3cccc(Cl)c3)c(C)oc2n1	x	x	x	n	x
CC(C)(C)C1CCc2c(sc(NC(=O)c3ccccc3F)c2C(=O)NCc2ccco2)C1 (configuration not stated)	x	x	x	n	x
CC(=O)c1c(C)[nH]c(C(=O)OCc2csc(CC(=O)Nc3ccccc3C)n2)c1C	n	13µM	x	n	x
Nc1nc(Cl)cc(N2CCC(c3cc(-c4ccc(Cl)cc4Cl)n[nH]3)CC2)n1	n	n	n	13µM	n
O=C(CCc1ccccc1)NCC(=O)N/N=C/c1ccc(O)cc1O	n	8.2µM	n	n	n
O=C(c1ccc(Cl)c(S(=O)(=O)N2CCCC2)c1)N1CCN(c2ccccc2)CC1	n	16µM	n	n	n
COc1ccc(N2CCN(C(=S)Nc3ccccc3)CC2)cc1	n	n	n	n	n
CCOC(=O)Nc1cccc(NC(=O)c2cc(OC)cc(OC)c2)c1	n	14.6µM	n	n	n
CCOC(=O)c1c(C)nc2c(c1C)/C(=N/O)CC(C)(C)C2	n	18.4µM	n	n	n
CC(=O)c1ccc(N2CCN(C(=O)c3cc(-c4cccnc4)nc4ccc(Br)cc34)CC2)cc1	n	16µM	n	n	n
COc1cc(OC)cc(C(=O)Nc2ccc(C(=O)Nc3ccccc3OC)cc2)c1	n	16.4µM	x	n	x
Cc1ccc(NC(=O)C2CCCN(c3ncnc4c3nc3n4CCCCC3)C2)cc1Cl (configuration not stated)	n	n	u	u	n
COC(=O)[C@@]12C[C@@H](CC(=O)NCCC(C)C)C(=O)N(Cc3cccc4ccccc34)C1=CCC(C)(C)C2	x	x	x	14µM	x
Cc1cc(C)cc(NS(=O)(=O)c2cccs2)c1	n	n	n	n	n
CCn1c(SCC(=O)Nc2nc(-c3ccccc3)cs2)nnc1-c1ccccc1O	n	21µM	n	n	n
O=C(O)c1cc(-c2ccccc2)c(N2CCOCC2)s1	n	n	n	n	n
COc1ccc2nc(NC(=O)C3CCN(S(=O)(=O)c4cccnc4)CC3)sc2c1	n	u	n	n	n
Cc1ccc(C(=O)OCC(=O)Nc2sccc2C(N)=O)cc1NC(=O)c1ccco1	n	8.2µM	n	n	n
COc1ccc(OC)c(CNC(=O)c2cc3cc4ccc(OC)cc4nc3o2)c1	x	x	x	n	x
O=C(c1ccc2c(c1)OCO2)N1CCCC1	n	n	n	10µM	n
O=C(O)CNc1ccccc1C(=O)O	n	21µM	n	n	n
SMILES	Giardia killer	ELG1 repair inh	TRPV1 ag	FUS suppressor	TRPV1 PAM
CCC(=O)N1CCc2cc(OC)c(OC)cc2C1COc1ccc(C(=O)OC)cc1 (configuration not stated)	n	2.6µM	n	n	n
CCOc1ccc(-n2c(SCc3cc(=O)oc4cc(C)ccc34)nnc2-c2cccnc2)cc1	n	n	n	n	n
O=C(Nc1c(F)cccc1F)c1cnc(N2CCN(c3ccccn3)CC2)c2ccccc12	n	18.4µM	n	n	n
COC(=O)c1ccccc1-c1ccc(/C=N/Nc2nc(N3CCCC3)nc(N3CCCC3)n2)o1	n	u	n	u	n
Cc1c(C(=O)NCc2cccnc2)oc2ccc(S(=O)(=O)N3CCCCCC3)cc12	n	18µM	u	n	n
CCN(CC)CCOC(=O)c1ccc(N/C=C(/C#N)c2nc(-c3ccc(OC)cc3)cs2)cc1	n	n	n	n	n
O=C(CSc1nnc(-c2ccco2)n1Cc1ccccc1)NC(=O)NCc1ccccc1	n	18.4µM	n	n	n
